PME-1 primary: blocks human protein phosphatase methylesterase 1. Q9Y570. recombinant PME-1, FP-Rh probe fluorescence polarization. inhibition, % at 5.9 µM. 320,000 tested, 0.53% active. AID 2130;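 active means inhibition above the campaign mean of all compounds plus 3 SD, cut at about 26% in these data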;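 further: competitive labeling of PME-1 active site by serine hydrolase directed probe; 0% = PME-1 with DMSO and 100% = wells lacking PME-1 enzyme; inhibitors block probe labeling so polarization falls and inhibition rises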
PP5 primary: PP5 (human) phosphatase inhibition; P53041; purified PP5c, OMFP substrate fluorescence; AID 1987; inhibition, % at 6.7 µM; 320,000 tested, 0.18% active;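 active means inhibition above the campaign's mean inhibition across all tested compounds plus 3 SD, cut at about 9.5% in these data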;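 further: 0% = DMSO only and 100% = 100 µM cantharidin control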
Target sequence (P53041 whole entry, looked up): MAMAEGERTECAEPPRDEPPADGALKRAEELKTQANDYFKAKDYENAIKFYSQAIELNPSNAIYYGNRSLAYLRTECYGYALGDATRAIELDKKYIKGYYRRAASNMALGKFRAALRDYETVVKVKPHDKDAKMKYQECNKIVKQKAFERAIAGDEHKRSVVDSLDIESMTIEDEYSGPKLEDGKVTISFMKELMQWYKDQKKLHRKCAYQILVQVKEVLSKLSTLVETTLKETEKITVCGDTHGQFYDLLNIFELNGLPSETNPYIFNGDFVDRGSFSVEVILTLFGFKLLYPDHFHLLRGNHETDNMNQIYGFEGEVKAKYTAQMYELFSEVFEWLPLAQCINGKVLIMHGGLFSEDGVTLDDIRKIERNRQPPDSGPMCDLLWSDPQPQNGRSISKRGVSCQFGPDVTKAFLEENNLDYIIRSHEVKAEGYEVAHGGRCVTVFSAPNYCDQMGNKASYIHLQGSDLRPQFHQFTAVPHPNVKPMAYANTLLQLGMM
LYPLA2 counter: LYPLA2 (human) inhibition in PME1 counter-screen. inhibition, % at 5.9 µM. O95372. 320,000 tested, 0.38% active. recombinant LYPLA2, FP-Rh probe fluorescence polarization;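 active means inhibition above the screen-wide mean plus 3 SD, limit set per campaign, cut at about 26% in these data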;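 further: 0% = LYPLA2 with DMSO and 100% = wells lacking LYPLA2 enzyme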
Fam108B counter: counter-screen for RBBP9 inhibitors: inhibitors of mouse Fam108B. inhibition, % at 9.51 µM. 300,000 tested, 0.33% active. recombinant Fam108B, FP-Rh probe fluorescence polarization;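 active means inhibition above the screen mean inhibition plus 3 SD, computed separately per campaign, cut at about 18% in these data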;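 further: inhibitors lower polarization as less probe binds the enzyme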
PP1 inh: counter-screen for PP5 inhibitors: inhibitors of human PP1-alpha | purified PP1alpha, OMFP fluorescence | inhibition, % at 6.7 µM | 320,000 tested, 0.9% active | P62136;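 active means inhibition above the mean inhibition of all tested compounds plus 3 SD, computed separately for each screening campaign, cut at about 15% in these data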
LYPLA1 inh: counter-screen for PME1 inhibitors: inhibitors of human LYPLA1. O75608. recombinant LYPLA1, FP-Rh probe fluorescence polarization. AID 2174. 320,000 tested, 0.16% active. inhibition, % at 5.9 µM;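 active means inhibition above the mean of all tested compounds plus 3 SD, set per campaign, cut at about 14% in these data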;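 further: inhibitors block serine hydrolase probe labeling of LYPLA1 so polarization falls; 0% = enzyme with DMSO and 100% = wells lacking LYPLA1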
LYPLA1 confirm: counter-screen for PME1 inhibitors: confirmation of human LYPLA1 inhibitors | recombinant LYPLA1, FP-Rh probe fluorescence polarization | inhibition, % at 5.9 µM | shares compounds with LYPLA1 inh | 480 tested, 69% active;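 active means mean inhibition across replicates above the hit cutoff set in the primary screen, cut at about 15% in these data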;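 further: loss of FP-Rh probe labeling of LYPLA1 seen as lower polarization; 0% = LYPLA1 with DMSO and 100% = wells lacking LYPLA1 enzyme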
An asterisk follows results filed as active; / = no result shown. An excerpt weighted towards active compounds, which were near 1.8% of everything screened.

SMILES	PME-1 primary	PP5 primary	LYPLA2 counter	Fam108B counter	PP1 inh	LYPLA1 inh	LYPLA1 confirm
COc1ccc(OC)c(NC(=O)C2CCC(CNc3c(N4CCC(C)CC4)c(=O)c3=O)CC2)c1 (stereo unspecified)	-1	-1	6	-2	1	45*	44*
CCOC(=O)NC(=O)/C(C#N)=C\Nc1sccc1C(=O)OC	26	-5	31*	6	-8	20*	3
Cc1nc2c(ncn2-c2ccccc2)c(=O)n1NC(=O)CN1CCN(C)CC1	-5	0	3	3	-6	0	/
COc1cc(NC(=O)Nc2ccc(Cl)c(Cl)c2)c(C(=O)O)cc1OC	18	6	9	5	2	20*	18*
COC(=O)/C(C#N)=C\c1c(OC)[nH]c2ccccc12	-2	0	-1	3	0	20*	3
CC1CC(=O)Nc2ccccc2S1(=O)=O (stereo unspecified)	5	0	11	-2	-5	18*	5
CCC(=O)c1cn(/C(=C\C(=O)OC(C)(C)C)CCC(OC)OC)cc1CC	-4	2	-7	3	-1	-2	/
Cc1ccc[n+](CC(=O)c2ccc(Br)cc2)c1C	2	4	4	-2	-10	-1	/
COc1ccc(-c2cn(Cc3ccc(C(N)=O)cc3)c(CCN)n2)cc1	-1	2	-6	0	-3	-2	/
Cc1cc(C)nc(NC(=O)CSc2nn(-c3ccccc3)c(=S)s2)n1	5	3	2	4	-1	-1	/
COc1ccc(S(=O)(=O)Nc2ccc(Cc3ccncc3)cc2)cc1C	19	2	4	-6	10	36*	47*
COc1ccc2[nH]c(C(=O)N3CCC(CO)(Cc4cccc(C(F)(F)F)c4)CC3)c(C)c2c1	4	8	4	5	2	19*	26*
Cc1cc2oc(C(=O)Nc3ccc(S(=O)(=O)Nc4onc(C)c4C)cc3)cc(=O)c2cc1Cl	-3	0	9	11	0	20*	22*
COc1ccc(C(CNC(=O)c2ccc3c(c2)OCCO3)N(C)C)cc1 (stereo unspecified)	-1	1	0	3	-2	1	/
CCN(Cc1ccc2c(c1)OCCO2)C(=O)CN1C(=O)NC2(CCCCC2)C1=O	-2	1	1	/	2	2	/
CCCS(=O)(=O)c1nc(S(=O)(=O)c2ccc(C)cc2)c(NCCCN2CCCC2=O)s1	1	-1	3	0	-1	3	/
CC1O[C@@H](O[C@H](C)CC[C@@H](C)O[C@H]2OC(C)[C@@H](O)C[C@H]2O)C(O)C[C@H]1O (stereo partly specified)	0	0	-2	-3	-1	-1	/
Cc1cc(C)c2oc(C(=O)N3CCN(Cc4ccccc4)CC3)cc(=O)c2c1	3	2	-6	-4	1	21*	26*
O=C1C(Cc2c[nH]c3ccccc23)NC(=S)N1Cc1ccccc1 (stereo unspecified)	2	2	-7	4	-2	38*	1
CC(C)=CC(O)C/C(C)=C/COc1ccc2ccc(=O)oc2c1 (stereo unspecified)	9	-1	4	-1	-2	0	/
C#CCOCCOCCOCCNc1nc(N2CCN(C(=O)[C@H](CCCCN)n3cc([C@@H](N)C(C)CC)nn3)CC2)nc(N2CCN(C(=O)[C@H](Cc3cc4ccccc4[nH]3)n3cc([C@@H](N)CC(C)C)nn3)CC2)n1 (stereo partly specified)	1	1	-3	-1	13	-3	/
C(=N\N=C\c1ccncc1)/c1ccncc1	2	3	5	-2	-4	4	/
CN(CC(=O)Nc1ccccc1Cl)C(=O)COC(=O)Cc1ccc(F)cc1	-5	1	8	-2	0	3	/
CCCCN(C)S(=O)(=O)c1ccc(C(=O)Nc2nnc(C3=COCCO3)o2)cc1	-2	1	0	2	14	-1	/
COC(=O)c1ccc(COc2ccccc2/C=C(\C#N)C(=O)Nc2ccc(C)cc2C)cc1	6	0	5	-7	0	16*	-4
SMILES	PME-1 primary	PP5 primary	LYPLA2 counter	Fam108B counter	PP1 inh	LYPLA1 inh	LYPLA1 confirm
CN(C)C=Nc1c(Br)cc(Br)c2nonc12	6	0	-2	12	-6	14*	-1
Cc1cc(NC(=O)COc2ccccc2)ccc1Cl	-5	3	5	0	-2	-4	/
COc1ccc(Cl)cc1NC(=O)CN1CCC(n2nnc3ccccc32)CC1	2	2	-3	2	1	15*	19*
COc1ccccc1C(=O)NCC(=O)N=Nc1c(O)n(C(C)C)c2ccccc12	5	0	-8	1	1	20*	27*
CCOC(=O)c1ccc(NS(=O)(=O)c2c(C)nc3sccn3c2=O)cc1	-8	1	2	0	0	1	/
Cc1ccc([N+](=O)[O-])c(OCCCN2CCC(Cc3ccccc3)CC2)c1	-5	1	27*	1	5	36*	52*
CN(CCCC1CCCC1)C(=O)c1cc(COc2ccc(F)c(F)c2)on1	-6	0	12	-4	3	16*	28*
Cc1noc(NS(=O)(=O)c2ccc(N/C=C\C(=O)c3ccc(Br)cc3)cc2)c1C	10	3	8	3	-4	16*	34*
O=C(CSc1nnc(-c2ccco2)o1)N1CCN(c2ccccc2)CC1	-1	2	4	-1	-6	20*	28*
CCN(CC)S(=O)(=O)c1cccc(-c2nnc(SCCOc3ccccc3)o2)c1	-10	1	1	-6	3	41*	51*
Nc1cc(=O)[nH]c(SCC(=O)Nc2ccc(Cl)c(Cl)c2)n1	-13	-1	-1	4	-1	15*	21*
CCOc1ccc(CCNC(=O)COC(=O)COc2ccc(C#N)cc2)cc1OCC	5	2	13	/	-1	3	/
CCN(CC)S(=O)(=O)c1cccc(-c2nnc(SCCOc3ccccc3C)o2)c1	-1	1	-8	-1	3	29*	34*
CCSc1ccc(-c2nn(-c3ccccc3)cc2/C=C(/C#N)C(=O)NCCCOC)cc1	2	0	4	-8	-2	2	/
COc1cc(S(=O)(=O)NCc2ccccc2)ccc1-n1cnnn1	4	3	5	-1	-1	15*	2
CN1CCN(CCC(=O)Nc2ccc(OCc3ccccc3)cc2)CC1	-5	0	11	3	-1	2	/
Cc1ccsc1C1Nc2ccc3ncccc3c2C2=C1C(=O)CC(C)(C)C2 (stereo unspecified)	17	5	11	4	2	16*	11
COc1ccccc1C(=O)Nc1ccc2c(c1)nc1n2CCN(Cc2ccccc2)C1	-18	-1	11	1	-1	28*	4
Cc1ccccc1C(=O)Nc1ccc(N2CCN(C(=O)c3ccco3)CC2)cc1	0	0	17	-1	-1	1	/
O=C(NC(=S)Nc1cccc2cc(O)ccc12)c1ccccc1Br	13	5	8	-1	-1	-4	/
O=C1NC(=S)S/C1=C\c1coc2ccccc2c1=O	4	0	7	3	2	17*	-2
